Results reported in PubChem BioAssay AID1159580 (chemical genetic matrix, 2015).
About 2,000 (36%) of roughly 5,500 compounds were called active. About 18% were inconclusive and are not listed. Cut-off read from the data, not from the text of the source: active = normalized growth mostly below about 0.91 (no sharp cut-off); inconclusive = no clear call, values can overlap the other calls; inactive = mostly above about 0.92. This is one part of the list.

Assay: chemical genetic growth profiling, strain panel (AID 1159580);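 note: tested at 20 µM; growth read once vehicle control cultures reached saturation at 30 °C; 1 = growth at the plate median or of vehicle wells; lower values mean less growth of the strain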
Conditions: growth OD

Measured: normalized growth

COc1cc([C@@H]2c3cc4c(cc3[C@H](OC(C)=O)[C@H]3COC(=O)[C@H]23)OCO4)cc(OC)c1OC
inactive: S. cerevisiae deletion strains, locus YJR066W, strain TOR1, active compounds read low 0.932 | S. cerevisiae deletion strains, locus YKL009W, strain mrt4, active compounds read low 0.972 | S. cerevisiae deletion strains, locus YKL068W, active compounds read low 0.988 | S. cerevisiae deletion strains, locus YKL085W, strain MDH1 (second series), active compounds read low 1 | S. cerevisiae deletion strains, locus YKL085W, strain MDH1, active compounds read low 1 | S. cerevisiae deletion strains, locus YKL160W, strain elf1, active compounds read low 0.999 | S. cerevisiae deletion strains, locus YKL190W, strain CNB1, active compounds read low 1 | S. cerevisiae deletion strains, locus YKR001C, strain vps1, active compounds read low 0.976 | S. cerevisiae deletion strains, locus YKR026C, strain gcn3, active compounds read low 1.01 | S. cerevisiae deletion strains, locus YKR091W, strain srl3, active compounds read low 1.01 | S. cerevisiae deletion strains, locus YLL001W, strain dnm1, active compounds read low 1 | S. cerevisiae deletion strains, locus YLL026W, active compounds read low 1.01 | S. cerevisiae deletion strains, locus YLL041C, strain sdh2, active compounds read low 1.01 | S. cerevisiae deletion strains, locus YLR027C, strain aat2, active compounds read low 1 | S. cerevisiae deletion strains, locus YLR039C, strain RIC1, active compounds read low 0.954 | S. cerevisiae deletion strains, locus YLR058C, strain SHM2, active compounds read low 0.998 | S. cerevisiae deletion strains, locus YLR102C, strain apc9, active compounds read low 0.974 | S. cerevisiae deletion strains, locus YLR113W, strain HOG1, active compounds read low 1.07 | S. cerevisiae deletion strains, locus YLR221C, strain rsa3, active compounds read low 1.01 | S. cerevisiae deletion strains, locus YLR258W, strain gsy2, active compounds read low 0.997 | S. cerevisiae deletion strains, locus YLR262C, strain YPT6 (second series), active compounds read low 0.914 | S. cerevisiae deletion strains, locus YLR262C, strain YPT6, active compounds read low 0.933 | S. cerevisiae deletion strains, locus YLR268W, strain sec22, active compounds read low 0.984 | S. cerevisiae deletion strains, locus YLR320W, strain mms22, active compounds read low 1 | S. cerevisiae deletion strains, locus YLR330W, strain CHS5, active compounds read low 0.994 | S. cerevisiae deletion strains, locus YLR342W, strain FKS1 (second series), active compounds read low 0.995 | S. cerevisiae deletion strains, locus YLR342W, strain FKS1, active compounds read low 1.01 | S. cerevisiae deletion strains, locus YLR357W, strain rsc2, active compounds read low 1.06 | S. cerevisiae deletion strains, locus YLR370C, strain arc18, active compounds read low 1.01 | S. cerevisiae deletion strains, locus YLR371W, strain rom2, active compounds read low 0.992 | S. cerevisiae deletion strains, locus YLR384C, strain iki3, active compounds read low 1.02 | S. cerevisiae deletion strains, locus YLR418C, strain cdc73, active compounds read low 0.971 | S. cerevisiae deletion strains, locus YML016C, strain PPZ1, active compounds read low 0.997 | S. cerevisiae deletion strains, locus YML032C, strain rad52, active compounds read low 0.97 | S. cerevisiae deletion strains, locus YML120C, strain ndi1, active compounds read low 1 | S. cerevisiae deletion strains, locus YML124C, strain tub3, active compounds read low 0.984 | S. cerevisiae deletion strains, locus YMR058W, strain fet3, active compounds read low 1.01 | S. cerevisiae deletion strains, locus YMR078C, strain ctf18, active compounds read low 0.99 | S. cerevisiae deletion strains, locus YMR125W, strain sto1, active compounds read low 1.01 | S. cerevisiae deletion strains, locus YMR129W, active compounds read low 1 | S. cerevisiae deletion strains, locus YMR205C, strain PFK2, active compounds read low 1.02 | S. cerevisiae deletion strains, locus YMR223W, strain ubp8, active compounds read low 0.974 | S. cerevisiae deletion strains, locus YMR231W, strain pep5, active compounds read low 0.997 | S. cerevisiae deletion strains, locus YMR307W, strain GAS1, active compounds read low 1.02 | S. cerevisiae deletion strains, locus YNL067W, strain RPL9B, active compounds read low 1.01 | S. cerevisiae deletion strains, locus YNL071W, strain lat1, active compounds read low 1.01 | S. cerevisiae deletion strains, locus YNL128W, strain TEP1, active compounds read low 0.992 | S. cerevisiae deletion strains, locus YNL183C, strain NPR1, active compounds read low 0.993 | S. cerevisiae deletion strains, locus YNL209W, strain ssb2, active compounds read low 0.996 | S. cerevisiae deletion strains, locus YNL233W, strain BNI4, active compounds read low 0.997 | S. cerevisiae deletion strains, locus YNL248C, strain rpa49, active compounds read low 1.01 | S. cerevisiae deletion strains, locus YNL250W, strain rad50, active compounds read low 0.985 | S. cerevisiae deletion strains, locus YNL271C, strain bni1, active compounds read low 0.983 | S. cerevisiae deletion strains, locus YNL298W, strain CLA4, active compounds read low 0.997 | S. cerevisiae deletion strains, locus YNL307C, strain MCK1, active compounds read low 0.98 | S. cerevisiae deletion strains, locus YNL322C, strain KRE1 (second series), active compounds read low 1.03 | S. cerevisiae deletion strains, locus YNR049C, strain mso1, active compounds read low 1 | S. cerevisiae deletion strains, locus YNR052C, strain pop2, active compounds read low 0.973 | S. cerevisiae deletion strains, locus YOL006C, strain TOP1, active compounds read low 0.861 | S. cerevisiae deletion strains, locus YOL012C, strain htz1 1.23 | S. cerevisiae deletion strains, locus YOL147C, strain pex11, active compounds read low 0.981 | S. cerevisiae deletion strains, locus YOR001W, strain rrp6, active compounds read low 1 | S. cerevisiae deletion strains, locus YOR061W, strain CKA2, active compounds read low 0.994 | S. cerevisiae deletion strains, locus YOR069W, strain VPS5, active compounds read low 0.99 | S. cerevisiae deletion strains, locus YOR070C, strain gyp1, active compounds read low 1.01 | S. cerevisiae deletion strains, locus YOR080W, strain dia2, active compounds read low 1 | S. cerevisiae deletion strains, locus YOR083W, strain WHI5, active compounds read low 1 | S. cerevisiae deletion strains, locus YOR106W, strain vam3, active compounds read low 1.02 | S. cerevisiae deletion strains, locus YOR136W, strain idh2, active compounds read low 0.98 | S. cerevisiae deletion strains, locus YOR144C, strain elg1, active compounds read low 0.99 | S. cerevisiae deletion strains, locus YOR184W, strain ser1, active compounds read low 1.01 | S. cerevisiae deletion strains, locus YOR231W, strain MKK1, active compounds read low 0.972 | S. cerevisiae deletion strains, locus YOR265W, strain rbl2, active compounds read low 1.01 | S. cerevisiae deletion strains, locus YOR270C, strain vph1, active compounds read low 0.921 | S. cerevisiae deletion strains, locus YOR290C, strain snf2, active compounds read low 1 | S. cerevisiae deletion strains, locus YOR316C, strain cot1, active compounds read low 0.992 | S. cerevisiae deletion strains, locus YPL051W, strain arl3, active compounds read low 1 | S. cerevisiae deletion strains, locus YPL078C, strain atp4, active compounds read low 0.998 | S. cerevisiae deletion strains, locus YPL106C, strain sse1, active compounds read low 1.02 | S. cerevisiae deletion strains, locus YPL240C, strain hsp82, active compounds read low 1.01 | S. cerevisiae deletion strains, locus YPL256C, strain CLN2, active compounds read low 0.986 | S. cerevisiae deletion strains, locus YPR119W, strain clb2, active compounds read low 0.986 | S. cerevisiae deletion strains, locus YPR141C, strain kar3, active compounds read low 0.98 | S. cerevisiae deletion strains, locus YPR163C, strain tif3, active compounds read low 0.991 | S. cerevisiae deletion strains, locus YPR167C, strain met16, active compounds read low 0.969 | S. cerevisiae deletion strains, strain wtn01, active compounds read low 1 | S. cerevisiae strains, strain wild type, active compounds read low 1
